Screening data as filed in PubChem.
Only some compounds are listed: those with a hit (about 5.4% of all), similar ones and a draw of the others.
15-hLO-2 inh: 15-hLO-2 (ALOX15B) enzyme inhibition; O15296; 110,000 compounds, 0.56% hits; Potency, µM (top dose mostly 57.1 µM), for inactives: at the top dose activity change, negative = inhibition, usual class: inhibitors; purified 15hLO-2, xylenol orange hydroperoxide absorbance; AID 881; note: potency is the fitted concentration of half-maximal effect; nearly all actives have a fitted effect of over 60% in size
Target sequence (O15296 whole entry, looked up): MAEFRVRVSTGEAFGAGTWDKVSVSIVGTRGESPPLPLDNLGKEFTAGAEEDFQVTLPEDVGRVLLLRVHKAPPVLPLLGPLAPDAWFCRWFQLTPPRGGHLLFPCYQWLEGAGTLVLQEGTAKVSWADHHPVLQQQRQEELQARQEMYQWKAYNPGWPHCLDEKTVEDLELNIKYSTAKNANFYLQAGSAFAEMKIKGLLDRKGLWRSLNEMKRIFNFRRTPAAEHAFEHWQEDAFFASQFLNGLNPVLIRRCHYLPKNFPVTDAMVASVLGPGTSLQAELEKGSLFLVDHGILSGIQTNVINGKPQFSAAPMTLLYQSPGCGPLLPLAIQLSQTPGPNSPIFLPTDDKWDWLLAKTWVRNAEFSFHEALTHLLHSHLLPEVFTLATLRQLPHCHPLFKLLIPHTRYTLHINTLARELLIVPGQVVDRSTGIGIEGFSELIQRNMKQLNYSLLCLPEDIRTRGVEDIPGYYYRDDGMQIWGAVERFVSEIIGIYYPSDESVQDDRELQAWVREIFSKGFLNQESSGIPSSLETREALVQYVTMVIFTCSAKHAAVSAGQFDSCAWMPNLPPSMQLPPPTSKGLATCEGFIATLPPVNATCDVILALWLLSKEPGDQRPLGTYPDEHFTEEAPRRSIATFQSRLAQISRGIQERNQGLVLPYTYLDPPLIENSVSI
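Enzyme 50 nM, AA 45 uM, 25 mM Hepes pH 7.5 + 0.01% Triton X-100; cpd preinc 15 min RT, rxn 90 min RT; stop/detect with 200 uM XO + 300 uM Fe(II) in 50 mM H2SO4, 30 min; A573/A405.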
IMPase inh: membrane-permeable compound that blocks inositol monophosphatase; P97697; CHO-M1 cells, IP1 accumulation, HTRF TR-FRET ratio; inhibition (IP1 accumulation), % at 46.1 µM; 120,000 tested, under 10 active; AID 901; active = well fitted curve in the direction sought with a large enough effect in the signal ratio, not every such curve was filed as active; inconclusive = small, poorly fitted or top-dose-only effect, or a change in a side signal; inactive = no such curve, though single readings can be large or run the other way; the % refers to the signal ratio;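 note: cells stimulated with carbachol in lithium chloride buffer; plate controls were DMSO basal wells for no effect and reference inhibitor wells for full effect; higher means more IMPase inhibition seen as more IP1 and lower FRET ratio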
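CHO-M1 cells (CHO stably expressing M1 receptor), compound up to 46 uM final, stimulated with carbachol (50 uM as added) in buffer with 50mM LiCl, pH 7.4, 30 min at 37C. Cytosolic IP1 read by TR-FRET; AC50 from Hill fits.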
PNC assembly inh: blocks assembly of the perinucleolar compartment; PC3M PTB-GFP, PNC prevalence imaging, 16 h; stronger effect = lower value; activity change (PNC), negative = inhibition, % at 10 µM; 140,000 compounds, 3.1% hits;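 active = readout at or below -70, meaning at least 70% loss of cells showing the perinucleolar compartment, a nuclear body marking cancer cells; inconclusive = readout between -30 and a set limit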;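 note: plate controls were DMSO wells for no effect and camptothecin positive control wells for full effect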
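PC3M cells stably expressing PTB-GFP, 750–1000 cells/well, treated 16 h at 37 °C with compound (23 nl of library stock), in duplicate. After paraformaldehyde fixation and Hoechst stain, imaged at 20x; PNC prevalence scored by image analysis.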
IMPase Li inh: IMPase inhibition in cells with lithium potentiation; Potency, µM (top dose mostly 59.4 µM), without a hit: at the top dose activity, negative = IMPase inhibition, actives largely listed as inhibitors; 210,000 compounds, 0.35% hits; CHO-M1 cells, IP1 TR-FRET (IP-One), carbachol + lithium;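 note: IP1 builds up when IMPase is blocked and the TR-FRET signal falls; potency is the fitted concentration of half-maximal effect; plate controls were basal vehicle for no effect and high inhibitor control for full effect; nearly all actives have a fitted effect of over 50% in size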
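Steps: plate 2000 CHO-M1 cells per well and culture 16–30 h; add compound and lithium; incubate 30 min, 37C; add d2-IP1 tracer and Eu cryptate anti-IP1 antibody in lysis buffer; read after 10 min at room temperature.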
ALOX12 inhib: blocks human 12-lipoxygenase activity. purified 12-hLO, xylenol orange hydroperoxide absorbance. Potency, µM (highest dose often 57.1 µM), for inactives: at the top dose activity change, negative = inhibition, actives largely listed as inhibitors. 150,000 compounds, 0.12% hits. AID 1452; note: potency is the fitted concentration of half-maximal effect; nearly all actives have a fitted effect of over 55% in size
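Hydroperoxide formation by human 12-lipoxygenase from 40 uM arachidonic acid was followed colorimetrically via ferric-xylenol orange complex, using the 573/405 nm absorbance ratio. Enzyme concentration was 150 nM, with 30 min reaction at room temperature.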
HPGD block: HPGD (human) dehydrogenase inhibition; 150,000 compounds, 4.3% hits; Potency, µM, for inactives: at the highest dose activity change, negative = inhibition, usual class: inhibitors; purified HPGD, NADH fluorescence kinetic, PGE2 substrate; P15428; active = well fitted inhibition curve with a large enough effect, not every such curve was filed as active; inconclusive = small, poorly fitted or top-dose-only effect, or another doubt; inactive = no such curve, though single readings can be large or run the other way; note: potency is the fitted concentration of half-maximal effect
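NADH formation kinetics: reaction with 30 uM PGE2 and 1 mM NAD+ (final), 20 nM enzyme, Tris-HCl pH 8 with Tween 20, after 15 min compound preincubation at room temperature. Fluorescence change, last versus first of five reads.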
* hit, by the source's call; ? = inconclusive; / = not tested or not shown; [ ] = remark or other dose. Unless noted, calls come from the whole dose curve; as a rule, active = well fitted curve in the direction sought with a large enough effect; inconclusive = small, poorly fitted or top-dose-only effect, or another doubt; inactive = no such curve, though single readings can be large; an effect the other way counts as inactive or inconclusive. Unless noted, % is set by controls: 0 for no effect and ±100 for the full control effect.

SMILES	15-hLO-2 inh	IMPase inh	PNC assembly inh	IMPase Li inh	ALOX12 inhib	HPGD block
O=C(Nc1ccccc1Cl)N1CCn2c(nc3ccccc32)C1	5.6%	4.6	-110.7*	-17.3%[38.3 µM]	2.6%	-14.1%
COc1cc(C(=O)Nc2nc(-c3ccc(Cl)cc3)c(C)s2)ccc1OCC(=O)Nc1ccc(F)cc1	/	3.2	19.4	/	5.2%	/
CC1(C)Cc2c(c(-c3ccco3)[nH]c(=O)c2C#N)CS1	-19.6%	-8.6	-21.3	0.9%[38.3 µM]	-16.2%	14.1µM*
CCN(c1ccccc1)S(=O)(=O)c1c(C)nc2scc(C)n2c1=O	/	-6.1	/	/	/	/
CS(=O)(=O)Nc1nnc(Cc2ccccc2)s1	/	?	-100.0*	-1.3%	1.6%	-24.2%
CCNC(=O)C(C)Oc1ccc(Cl)cc1Cl (centres undefined)	/	/	/	10.2%	/	/
O=C(CSc1nnc(-c2ccco2)n1Cc1ccccc1)NC(=O)NCc1ccccc1	-14.2%	-1.9	-92.5*	7.7%[38.3 µM]	-10.5%	-10.0%
COc1ccc(C(=O)N2CCC3(CCN(CC(C)C)CC3)CC2)cc1	-0.6%	/	/	21.6%	-4.5%	-3.3%
CCc1nc(SCC(=O)c2cc(C)ccc2C)n[nH]1	-13.2%	-7.4	?	15.4%[38.3 µM]	-12.9%	39.8µM*
CC(C)Oc1ccccc1C1C=C(C(=O)O)Nc2ncnn21 (centres undefined)	/	6.1	/	/	/	/
Cc1ccc(/C=C/C(=O)Nc2ncc(C)s2)o1	/	7.5	29.2	-0.5%	-9.1%	-9.6%
O=C(C1=C(O)C(=O)N(CCN2CCOCC2)C1c1cccnc1)c1cc2ccccc2o1 (centres undefined)	-19.5%	-28.3	-15.9	10µM*	-7.1%	-11.4%
Nc1ccc(CCNc2ncnc3c2ncn3[C@@H]2O[C@@H](CO)[C@H](O)[C@@H]2O)cc1	-1.3%	-5.6	/	/	-6.0%	/
Cc1ccc2cc(CN(CC3CCCO3)S(=O)(=O)c3ccccc3)c3nnnn3c2c1 (centres undefined)	/	3.5	-100.0*	14.3%	2.2%	-20.2%
O=C1c2ccccc2NC(c2ccc(-c3cccc([N+](=O)[O-])c3)o2)N1O (centres undefined)	/	/	?	-7.4%	-29.9%	17.8µM*
COc1cc(NC(=O)CSc2nc(C)c(C(=O)Nc3ccccc3)c(-c3ccc(OC)c(OC)c3)c2C#N)c(OC)cc1Cl	/	-5.7	/	/	/	/
O=C1c2ccccc2C(Nc2ccc(S(=O)(=O)N3CCCCCC3)cc2)N1c1ccccn1 (centres undefined)	2.5%	3.4	-93.3*	2.8%[38.3 µM]	6.2%	-7.1%
CCOc1ccc(-n2c(C)nc3cc(C(=O)NCc4ccc5c(c4)OCO5)ccc32)cc1	/	/	33.1	9.5%	2.0%	?
CC(C)=CCc1c(O)cc2oc(C)cc(=O)c2c1O	0.9%	/	/	5.7%	0.2%	4.47µM*
Cc1cc(O)ccc1Nc1nc(-c2sc(N)nc2C)cs1	-14.6%	-11.7	9.0	36.3%[38.3 µM]	-2.3%	15.8µM*
CC(=NCC(=O)O)c1ccccc1	-12.9%[11.4 µM]	/	/	-8.5%	-11.1%[11.4 µM]	-0.3%
Cn1cnnc1SCCC(=O)Nc1ccc(Cl)cc1	/	0.3	-112.6*	2.1%	2.3%	-3.6%
COC(=O)N1CCC2(CCCN(c3ncccn3)C2)CC1	0.9%	/	/	-2.8%	0.7%	-13.3%
C=CCSc1nc(-c2ccccc2)c(C#N)c(=O)[nH]1	-4.3%	?	11.5	?	0.1%	?
Cc1cccc(C(=O)Oc2csc(=S)n2C(=O)c2cccc(C)c2)c1	/	6.3	-1.8	11.8%	5.4%	14.1µM*
SMILES	15-hLO-2 inh	IMPase inh	PNC assembly inh	IMPase Li inh	ALOX12 inhib	HPGD block
CN(C)CCNc1nc2c(c(=O)[nH]c(=O)n2C)n1CC(O)COc1ccc(Cl)cc1 (centres undefined)	7.9%	1.2	-26.8	-7.3%[38.3 µM]	3.6%	-8.3%
CCCNC(=O)N(C)c1nncnc1C(=O)NC	1.3%	-0.8	-100.0*	-5.3%[38.3 µM]	-8.4%	-16.4%
CC[C@@H]1C(c2cccc(C)c2)=NN(c2ccc(Br)cc2)[C@H]1C(=O)N1CCOC1=O	-6.0%[0.0915 µM]	/	/	-3.5%	-4.4%[0.00818 µM]	?
CC(C)C(=O)NC(c1ccco1)c1ccc2cccnc2c1O (centres undefined)	29.4%	5.9	-25.2	5.9%[38.3 µM]	10µM*	-5.7%
Cc1cccc(Cc2cnc(NC(=O)C3Cc4ccc(C)cc4C(=O)O3)s2)c1 (centres undefined)	/	6.7	/	/	/	/
COc1ccc2nc(SCC(=O)Nc3ccc(S(=O)(=O)Nc4nccc(C)n4)cc3)[nH]c2c1	3.1%	2.0	28.0	-8.2%[38.3 µM]	-4.4%	28.2µM*
